# MITF primary = human MITF inhibition, primary screen; O75030; AlphaScreen MITF homodimerization, bead proximity signal; inhibition, % at 2.6 µM; hit rate 0.91% among 650,000; AID 1259374; in the data active = inhibition above about 50%;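 note: 0% = vehicle wells with protein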
# FBW7 activator = activators of human E3 ligase FBW7 | AID 1259310 | hit rate 0.13% among 650,000 | normalized activity (activation), % at 26.1 µM | AlphaScreen FBW7–phospho-cyclin E peptide binding, activator screen | Q969H0; in the data active = normalized activity above about 1.9%;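 note: purified mutant Fbw7 with reduced substrate affinity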
# Target sequence (Q969H0 whole entry, looked up): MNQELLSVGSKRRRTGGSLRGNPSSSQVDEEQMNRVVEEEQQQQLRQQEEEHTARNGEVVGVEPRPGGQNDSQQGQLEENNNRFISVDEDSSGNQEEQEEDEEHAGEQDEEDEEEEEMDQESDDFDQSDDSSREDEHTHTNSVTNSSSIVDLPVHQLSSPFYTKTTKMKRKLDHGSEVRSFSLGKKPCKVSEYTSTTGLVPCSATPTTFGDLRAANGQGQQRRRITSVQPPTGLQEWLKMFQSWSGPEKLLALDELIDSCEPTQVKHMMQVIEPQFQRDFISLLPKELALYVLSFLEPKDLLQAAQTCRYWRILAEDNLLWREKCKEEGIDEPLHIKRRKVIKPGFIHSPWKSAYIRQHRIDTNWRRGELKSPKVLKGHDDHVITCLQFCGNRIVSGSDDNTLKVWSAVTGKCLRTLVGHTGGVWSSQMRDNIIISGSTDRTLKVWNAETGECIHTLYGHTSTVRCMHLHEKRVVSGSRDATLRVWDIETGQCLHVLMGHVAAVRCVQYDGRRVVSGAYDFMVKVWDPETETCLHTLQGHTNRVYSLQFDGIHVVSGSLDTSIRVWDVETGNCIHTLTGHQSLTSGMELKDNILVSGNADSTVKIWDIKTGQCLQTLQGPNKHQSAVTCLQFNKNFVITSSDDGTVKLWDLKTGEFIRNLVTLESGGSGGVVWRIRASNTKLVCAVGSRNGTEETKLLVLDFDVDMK
# GPR151 ag = human GPR151 activation; PathHunter beta-arrestin GPR151 cells, luminescence; activation, % at 11.2 µM; hit rate 1% among 650,000; in the data active = activation above about 4.9%;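 note: 0% = median of compound wells and 100% = cells with positive control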
# TEAD-YAP block = TEAD-YAP interaction inhibition; HEK-TIYL cells, TEAD-Gal4/YAP UAS-luciferase luminescence; hit rate 1.4% among 640,000; inhibition, % at 9.12 µM; in the data active = inhibition above about 32%;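 note: 0% = median of test compound wells and 100% = reference inhibitor wells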
# An asterisk follows results filed as active; / = not tested or not shown; ! = not active in a repeat. In the library only some 3.5% were active in any assay of this set; here they are far more common.
SMILES,MITF primary,FBW7 activator,GPR151 ag,TEAD-YAP block
COc1cc(OC)c(OC)cc1CNCCc1ccc(Cl)cc1,32,0,1,7
CCOc1ccc(C=C2C(=O)NC(=S)NC2=O)cc1OCC,5,0,-1,4
CCOC(=O)C1C2NC(=S)N(c3cccc(F)c3)C1(C)Oc1c(OC)cccc12 (stereo unspecified),25,0,-1,-15
Cc1ccc(-n2c(/C=C/c3ccc(Br)cc3)nc3ccc(Br)cc3c2=O)cc1,4,0,0,1
O=C1NC(=S)NC(=O)C1=Cc1ccc(OCc2cccc(C(=O)O)c2)cc1,5,0,-8,63*
CCOC(=O)C1=C(C)OC(N)=C(C#N)C12C(=O)Nc1ccc(Br)cc12 (stereo unspecified),4,0,1,0
O=C1NC(=S)NC(=O)C1=Cc1ccc(-c2ccc(C(=O)O)cc2)o1,63*,0,-1,-1
COc1ccc(C2NCc3ccc4c(c3-n3cccc32)OCO4)cc1O (stereo unspecified),5,0,1,56*
CN1CC=C(c2noc(CCC(=O)N3CCN(c4ncccn4)CC3)n2)CC1,17,1,-1,-9
CC(NCc1ccc(F)cc1)C(O)c1ccccc1 (stereo unspecified),1,0,0,20
COc1cc(CN2CC3CC(C2)c2cccc(=O)n2C3)c([N+](=O)[O-])cc1OC (stereo unspecified),7,0,2,3
COc1ccc(C2CC3CCC(C2O)N3Cc2ccccc2)cc1 (stereo unspecified),-4,0,4,-7
O=C(Nc1ccc(Br)cc1C(=O)c1ccccc1Cl)c1ccc(S(=O)(=O)N2CCCC2)cc1,7,0,0,-3
C(=Nc1ccccc1)c1c[nH]c2ccccc12 (tested in a mixture with another compound),16,1,0,12
Cc1nc2c(=O)n(C)c(=O)nc-2n(C)n1,22,-2,-6,100*
CN(C)c1ccc(/C=C2/C(=O)NC(=S)N(Cc3ccco3)C2=O)cc1,76*,-1,0,14
CN1C(=O)NC(=O)/C(=C\c2cccc(Oc3ccccc3)c2)C1=O,65*,0,-1,15
CN1C(=O)NC(=O)/C(=C/c2cccs2)C1=O,11,0,3,-3
CCN(CC)C1=NC(=[N+](CC)CC)c2ccccc21,22,1,0,74*
C=CCOc1ccc(/C=C(\C)[N+](=O)[O-])cc1OC,3,0,0,42*
CCOC(=O)C12OC1(c1ccc(CC)cc1)C(=O)c1ccccc1C2=O (stereo unspecified),21,0,0,37*
O=C(c1ccccc1Cl)c1cc([N+](=O)[O-])ccc1-n1cccc1,9,0,1,51*
C1CN2CCC1/C(=N\Nc1nn[nH]n1)C2,2,0,-1,2
O=C(c1ccccc1)C(CN1CCCC1)c1ccccc1 (stereo unspecified),0,0,0,54*
O=C1NC(=S)N(c2ccc(Cl)cc2)C(=O)/C1=C\c1ccc([N+](=O)[O-])o1,68*,0,1,6
SMILES,MITF primary,FBW7 activator,GPR151 ag,TEAD-YAP block
C[n+]1c2ccccc2nc2ccc(NC3CCCCC3N)cc21 (stereo unspecified),20,0,0,77*
O=[N+]([O-])c1ccc(N2CCCC2)c2ccccc12,14,0,1,3
CCCCOc1ccc(CN2CCN(CCO)CC2)cc1,4,0,-1,-9
O=C1NC(=O)C(Cc2ccccc2F)(Cc2ccccc2F)C(=O)N1,-8,0,-1,7
COC(=O)C1C2c3ccccc3O[C@]1(C)N=c1s/c(=C/c3ccccc3Cl)c(=O)n12 (stereo partly specified),-5,0,1,-3
CC(C)N1CC=C(c2c[nH]c3ccccc23)CC1,4,0,0,37*
O=C1CSC(c2ccc(F)cc2)c2c(n(C3CCCC3)[nH]c2=O)N1 (stereo unspecified),-18,0,1,1
CCN(CC)C(=O)c1ccc(NC(=O)c2ccccn2)cc1,-6,0,-10,42*
CN1CCN(C(=O)Cc2ccc(NC3=NC4CS(=O)(=O)CC4S3)cc2)CC1 (stereo unspecified),21,2.6*,0,-23
C/C=C(/C)C(=O)O[C@H]1C(C)=C2[C@H]([C@@H]1OC(=O)CCCCCCC)[C@@](C)(OC(C)=O)C[C@H](OC(=O)CCC)[C@@]1(O)[C@H]2OC(=O)[C@@]1(C)O,11,0,0,57*
COc1cc(NC(=O)CN2C(=O)C(C)N=C(c3ccccc3)c3ccccc32)cc(OC)c1 (stereo unspecified),5,0,0,37*
Cc1nnc(NC(=O)c2c(O)c3c(n(Cc4ccccc4)c2=O)CCCC3)s1,-12,0,-1,-7
COc1ccc2c(c1)[nH]c1c(C)nccc12,-9,0,0,85*!
C[C@@H]1O[C@@H](O[C@H]2CC[C@]3(C=O)C4CC[C@]5(C)[C@@H](C6=CC(=O)OC6)CC[C@]5(O)C4CC[C@]3(O)C2)[C@H](O)[C@H](O)[C@H]1O (stereo partly specified),-3,0,-1,101*
COc1ccccc1C1N(c2ccccn2)C(=O)C2CCCN21 (stereo unspecified),6,0,1,6
COc1cc2c(cc1OC)[C@@H]1C(=O)c3ccc4c(c3O[C@@H]1CO2)C[C@H](C(C)C)O4,13,0,2,68*
COc1ccc(N2CCN(Cc3ccccc3[N+](=O)[O-])CC2)cc1,57*,0,-1,-11
CN(C)[C@@H]1C(=O)C(C(N)=O)=C(O)[C@@]2(O)C(=O)C3=C(O)c4c(O)cccc4[C@@](C)(O)[C@H]3C[C@@H]12,11,0,0,-16
COc1cccc(CN2CCN(CC(C)(C)C)CC2CCO)c1 (stereo unspecified),16,0,-2,5
O=C1NC(=S)N(c2ccccc2)C(=O)/C1=C/c1ccco1,66*,-1,3,9
O=C1NC(=O)N(c2cccc3ccccc23)C(=O)/C1=C\c1ccco1,78*,0,0,-4
OCCNc1c2c(nc3ccccc13)CCCC2,1,0,1,-9
Cc1ccc(N2C(=O)NC(=O)/C(=C/c3ccc([N+](=O)[O-])o3)C2=O)cc1,70*,0,0,0

# Source: PubChem (The Scripps Research Institute Molecular Screening Center)
